In the library only some 2.5% were active in any assay of this set; here they are far more common.
NSD2 inh: NSD2 histone methyltransferase inhibitors, primary screen, biochemical, AlphaScreen, single concentration, set 2. Histone-lysine N-methyltransferase NSD2 (Homo sapiens), O96028. NSD2 peptide methylation, 120 min. inhibition, % at 12.5 µM. 0.54% of 310,000 active. AID 743445, 2014; in the data active means inhibition above about 50%
Ecoli rRNA inh: reduced GFP signal of wild-type E. coli, primary screen, bacterial rRNA inhibitor project, GFP/RFP fluorescence, OD600, single point | E. coli WT GFP vs humanized-ribosome RFP mutants, 24 h; stronger effect = lower value; DMSO median 0, no signal -100 | GFP signal change (wild-type ribosome), % (no concentration beside the values) | 1.6% of 350,000 active;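 active means significant combined selectivity score with lowered wild-type GFP, culture density cut under 30%, mutant RFP and density less affected; inactive means any of these conditions unmet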
MLL AF4-AF9 inh: inhibitors of AF4 peptide binding to AF9, primary screen, biochemical, AlphaScreen, biotin-AF4 peptide, FLAG-AF9, single point. Protein AF-9 (Homo sapiens), P42568. inhibition, % at 10 µM. 0.47% of 350,000 active. AID 651704, 2012;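 active means every replicate reaching a set inhibition limit, whatever the replicate mean, cut at about 25% in these data; inconclusive means mean inhibition reaches that limit but some replicates miss it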
Target sequence (P42568 whole entry, looked up): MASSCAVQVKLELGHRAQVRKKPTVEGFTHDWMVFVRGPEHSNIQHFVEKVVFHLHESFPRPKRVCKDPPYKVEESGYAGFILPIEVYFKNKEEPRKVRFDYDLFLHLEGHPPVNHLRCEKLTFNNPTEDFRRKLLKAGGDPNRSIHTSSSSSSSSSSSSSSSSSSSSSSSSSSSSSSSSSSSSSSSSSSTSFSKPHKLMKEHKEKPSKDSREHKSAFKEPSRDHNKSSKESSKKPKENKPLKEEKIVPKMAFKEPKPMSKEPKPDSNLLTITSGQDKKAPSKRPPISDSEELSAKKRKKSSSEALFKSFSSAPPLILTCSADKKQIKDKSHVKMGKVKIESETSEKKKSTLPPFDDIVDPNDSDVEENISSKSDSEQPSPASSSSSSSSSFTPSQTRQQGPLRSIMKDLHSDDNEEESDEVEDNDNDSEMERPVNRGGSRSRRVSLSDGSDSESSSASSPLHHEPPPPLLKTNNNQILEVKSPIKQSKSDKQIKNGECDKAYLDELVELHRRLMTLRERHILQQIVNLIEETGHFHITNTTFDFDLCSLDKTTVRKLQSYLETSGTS
Casp6 inh: human caspase-6 inhibitors, primary screen, biochemical, VEID-R110 fluorescence, single point, set 2 | P55212 | purified caspase-6, Z-VEID-R110 cleavage fluorescence | inhibition, % at 12.5 µM | 0.53% of 350,000 active | AID 686996, 2013;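 active means mean inhibition across replicates at least about 35%, with every replicate also reaching that limit, limit read from the data; inconclusive means only one of the two criteria met; inactive means neither criterion met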
RAD52 anneal inh: RAD52 DNA annealing inhibitors, primary screen, biochemical, FRET, single point, set 2 | recombinant RAD52 DNA annealing, FRET fluorescence | inhibition, % at 18.7 µM | 0.46% of 360,000 active;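 active means every replicate showing at least 50% inhibition; inconclusive means mean inhibition at least 50% but not in every replicate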
AlphaScreen art: AlphaScreen signal interference with preloaded methylated product, dose response, artefact control for NSD2 inhibitor project, biochemical, cherry-picked samples | shares compounds with NSD2 inh | AlphaScreen artifact counterscreen, preloaded methylated H4 peptide | AC35, µM (titrated, usually from 10 µM) | 9.4% of 1,500 active; call rule not given here
Large screens that a line does not name were inactive (follow-up assays come after a bar, where shown).

CCCC(O)C#Cc1cnc2c(c1)C(=O)N([C@H](C)CO)C[C@H](C)[C@H](CN(C)S(C)(=O)=O)O2 (some centres undefined)	none (no result: NSD2 inh)
CCOC(=O)C1(CCc2ccccc2)CCN(C(=O)CCn2cncn2)CC1	none
CC1(C)NC(=O)N(CCOc2cccc(Cl)c2Cl)C1=O	none (no result: Ecoli rRNA inh, MLL AF4-AF9 inh, Casp6 inh, RAD52 anneal inh)
CC(C)NC(=O)Nc1ccc2c(c1)CC(=O)N([C@@H](C)CO)C[C@@H](C)[C@H](CN(C)C(=O)Nc1ccc3c(c1)OCO3)O2	none (no result: NSD2 inh, Casp6 inh)
NC1=CC(=O)C(=O)c2ccccc21	NSD2 inh 100, Casp6 inh 41 | AlphaScreen art inactive
O=C(O)CC(C(=O)O)N1C(=O)/C(=C/c2ccc(-c3nc4ccccc4s3)o2)SC1=S (centres undefined)	NSD2 inh 66.9 (no result: Ecoli rRNA inh, MLL AF4-AF9 inh, Casp6 inh, RAD52 anneal inh) | AlphaScreen art inactive
N#Cc1c(SCC(=O)Nc2cccc(C(F)(F)F)c2)sc2c(O)cc(=O)[nH]c12	none (no result: NSD2 inh)
Cc1ccc(NC(=O)CN(C)CCOc2ccccc2)c([N+](=O)[O-])c1	NSD2 inh 74.5 | AlphaScreen art inactive
Cc1cccc(OCCn2c(=S)[nH]c3ccccc32)c1	NSD2 inh 112.7 (no result: Ecoli rRNA inh, MLL AF4-AF9 inh, Casp6 inh, RAD52 anneal inh) | AlphaScreen art inactive
Cc1ccc(-c2ccc([C@@H]3[C@@H]4CN(Cc5ccccc5F)C[C@H]3N4)cc2)cc1	none (no result: NSD2 inh, MLL AF4-AF9 inh, Casp6 inh, RAD52 anneal inh)
COc1cc2c(cc1OC)CN(C(=O)c1ccc(S(=O)(=O)N3CCCC3)cc1)CC2	none
O=C(Nc1ccccc1N1CCCC1)c1ccc([N+](=O)[O-])o1	none
CCN1CCCCC(=N/O)/C(=N/O)CCCC1	NSD2 inh 71.1 | AlphaScreen art inactive
Cc1nnc(Sc2cc(NCCO)c([N+](=O)[O-])c3nonc23)s1	NSD2 inh 60.2 | AlphaScreen art inactive
Nc1nc(COC(=O)c2ccco2)nc(Nc2ccccc2)n1	NSD2 inh 53 | AlphaScreen art inactive
Cc1ccc(SCc2[nH]nc3c2C(c2ccco2)C(C#N)=C(N)O3)cc1 (centres undefined)	none (no result: Ecoli rRNA inh, MLL AF4-AF9 inh, Casp6 inh, RAD52 anneal inh)
O=Cc1ccc(OC(=O)C2CC(=O)N(c3ccc(F)cc3)C2)cc1 (centres undefined)	NSD2 inh 124.5 (no result: Ecoli rRNA inh, MLL AF4-AF9 inh, Casp6 inh, RAD52 anneal inh) | AlphaScreen art inactive
CC(C)N(Cc1ccccc1)C(=O)C1CCCN(c2ncnc3c2nc2n3CCCCC2)C1 (centres undefined)	NSD2 inh 54 | AlphaScreen art inactive
Cc1nc(Cc2nnc(SCC(=O)Nc3c(C)cccc3C)o2)cs1	none
Oc1cccc(C=NCc2ccccc2)c1	NSD2 inh 159 (no result: Ecoli rRNA inh, MLL AF4-AF9 inh, Casp6 inh, RAD52 anneal inh) | AlphaScreen art inactive
CCOC(=O)c1sc(NC(=O)COc2ccc3c(c2)OCO3)nc1C	NSD2 inh 114 | AlphaScreen art inactive
CCN1CCCC1CNc1ncnc2c1[nH]c1ccc(Cl)cc12 (centres undefined)	NSD2 inh 54 (no result: Ecoli rRNA inh, MLL AF4-AF9 inh, Casp6 inh, RAD52 anneal inh) | AlphaScreen art inactive
NS(=O)(=O)c1ccc(N=Nc2c(O)c(C(=O)O)cc3ccccc23)cc1	none
CC1(CC(=O)N/N=C/c2cc([N+](=O)[O-])c(O)cc2O)OCCO1	NSD2 inh 60, Casp6 inh 69 | AlphaScreen art inactive
COc1cc2[nH]c(Cl)c([N+](=O)[O-])c2cc1OC	NSD2 inh 95.5, Casp6 inh 48.6 | AlphaScreen art inactive
Oc1ccc(/C=N/NC(=S)NCc2ccco2)cc1	none (no result: Ecoli rRNA inh, MLL AF4-AF9 inh, Casp6 inh, RAD52 anneal inh)
NS(=O)(=O)c1ccc(S(=O)(=O)N2CCN(C3CCCC3)CC2)cc1	NSD2 inh 118 | AlphaScreen art inactive
O=C(COC(=O)c1ccccc1F)NC1CC1	NSD2 inh 52 | AlphaScreen art inactive
Nc1nonc1-n1nnc(C(=O)N/N=C/c2ccc(OCc3ccccc3)cc2)c1COc1ccc(F)cc1	none
COc1ccc(S(=O)(=O)N(C)C[C@H]2OCCCC[C@H](C)Oc3ccc(NC(=O)CCCN(C)C)cc3C(=O)N([C@@H](C)CO)C[C@H]2C)cc1	none (no result: NSD2 inh)
Cc1cc(NC(=O)COC(=O)c2cccc(S(=O)(=O)N3CCOCC3)c2)no1	NSD2 inh 108 (no result: Ecoli rRNA inh, MLL AF4-AF9 inh, Casp6 inh, RAD52 anneal inh) | AlphaScreen art inactive
O=C(NCCN1CCOCC1)NC1(C(F)(F)F)Oc2ccccc2O1	NSD2 inh 55.4 (no result: Ecoli rRNA inh, MLL AF4-AF9 inh, Casp6 inh, RAD52 anneal inh) | AlphaScreen art inactive
Cc1noc(C)c1S(=O)(=O)Nc1ccc2c(c1)C(=O)N([C@H](C)CO)C[C@H](C)[C@H](CN(C)C(=O)Nc1ccccc1)OCCCC[C@@H](C)O2	none (no result: NSD2 inh)
Nc1cccc2cnccc12	NSD2 inh 107 (no result: Ecoli rRNA inh, MLL AF4-AF9 inh, Casp6 inh, RAD52 anneal inh) | AlphaScreen art inactive
CC(C)[n+]1ccn(C2=C([O-])c3ccccc3C(=O)/C2=N\S(=O)(=O)c2ccccc2)c1	NSD2 inh 96, Casp6 inh 35 (no result: Ecoli rRNA inh) | AlphaScreen art inactive
Cc1cc(C)n2nc(SCc3nnc(SCc4ccccc4C)s3)nc2n1	none
COc1ccc(-c2csc(NC(=O)c3ccccc3C(=O)O)n2)cc1	none
CCN(CC)CCCN(Cc1cc2cc3c(cc2[nH]c1=O)OCCO3)C(=O)Nc1ccccc1	NSD2 inh 93 (no result: Ecoli rRNA inh, MLL AF4-AF9 inh, Casp6 inh, RAD52 anneal inh) | AlphaScreen art inactive
C[C@@H]1CN(C)C(=O)Cc2ccccc2O[C@@H]1CN(C)C(=O)OC(C)(C)C	none (no result: NSD2 inh, MLL AF4-AF9 inh, Casp6 inh, RAD52 anneal inh)
Cc1ccc(S(=O)(=O)N(C)C[C@@H]2Oc3c(cccc3N(C)C)C(=O)N([C@H](C)CO)C[C@H]2C)cc1	none (no result: NSD2 inh)
CC(C)=NOCC(=O)Nn1c(COc2c(C)cccc2C)nc2ccccc2c1=O	NSD2 inh 57 | AlphaScreen art inactive
O=C(N[C@H](Cc1ccccc1)C(=O)N1CCN(C(=O)N2CCCCC2)CC1)[C@H]1O[C@@H](n2ccc(=O)[nH]c2=O)[C@H](O)[C@@H]1O	none (no result: NSD2 inh, MLL AF4-AF9 inh)
COc1ccc(-c2csc(NC(=O)c3c(C)noc3C)n2)cc1	none
CCN(CC)CCCN(Cc1cc2ccc(C)c(C)c2[nH]c1=O)C(=O)NC1CCCCC1	NSD2 inh 63 (no result: Ecoli rRNA inh, MLL AF4-AF9 inh, Casp6 inh, RAD52 anneal inh) | AlphaScreen art inactive
Oc1ccccc1CNc1cccc2cccnc12	NSD2 inh 53.1 | AlphaScreen art inactive
CCNCCC(=O)N1c2ccccc2Sc2ccc(C(F)(F)F)cc21	NSD2 inh 78.4 | AlphaScreen art inactive
COc1cc(/C=N/NC(=O)Nc2cccc3nsnc23)cc(OC)c1OC	none (no result: Ecoli rRNA inh, MLL AF4-AF9 inh, Casp6 inh, RAD52 anneal inh)
CCC1(c2ccc(F)cc2)NC(=O)N(CC(=O)N(CCC#N)c2ccccc2)C1=O (centres undefined)	NSD2 inh 60 | AlphaScreen art inactive
CC(=O)Nc1ccc(C(=O)NC2CCSc3ccccc32)cc1 (centres undefined)	none
C[C@H]1CN(C)C(=O)Cc2cc(N)ccc2O[C@H]1CN(C)S(C)(=O)=O	none (no result: NSD2 inh, MLL AF4-AF9 inh, Casp6 inh, RAD52 anneal inh)
CC1CCCC(C)N1C(=O)COC(=O)c1ccc([N+](=O)[O-])o1 (centres undefined)	NSD2 inh 68.6 | AlphaScreen art inactive
CN(C)S(=O)(=O)c1cccc(NC(=O)c2cc([N+](=O)[O-])ccc2N2CCCCC2)c1	none
O=C(c1cnccn1)N1CC(=O)N2[C@H](CO)[C@@H](c3ccc(C#CC4CCCC4)cc3)[C@@H]2C1	none (no result: NSD2 inh)

Screening results from PubChem.
